Records with an inconclusive call do not appear. Where a call stands in place of a potency, no number is given. Activity calls are given as the source filed them. The call rests on the fitted dose curve; in most records, active means well fitted inhibition curve with a large enough effect; inconclusive means small, poorly fitted or top-dose-only effect; inactive means flat fitted curve, though single readings scatter.
Assay: Counterscreen Assay for Enhancers of SMN2 Splice Variant Expression: Modulation of SMN1 Expression
Conditions: HEK293 SMN1-luciferase reporter, luminescence, 30-36 h; series mostly up to 22.8 µM
Excerpt: NIH Chemical Genomics Center [NCGC] NIH Molecular Libraries Probe Production centers Network [MLPCN] MLPCN Grant: R03 MH084179-01 Assay Submitter (PI): Elliot Androphy NCGC Assay Overview: Spinal muscular atrophy (SMA) is caused by insufficient levels of the survival motor neuron protein SMN. The SMN locus on chromosome 5q13 contains two inverted copies of SMN called SMN1 and SMN2 which are 99% identical at the amino acid level. SMN1 is a fully functional protein and SMN2 skips exon 7 90% of the time. Skipping of exon 7 produces non-functional protein product. 10% of the SMN2 protein includes exon 7 and is fully functional. In the SMA disease state, mutations in the SMN1 locus are the cause of the disease state. Because only 10% of SMN2 is of the fully functional form, it is not sufficient to overcome the deficiency produced by the loss of the SMN1 product. A therapy that either increase the amount of SMN2 product made or to increase the inclusion of exon 7 has been proposed for the treatment of SMA. We have designed an assay to identify small molecules that can increase the amount of functional SMN2 product by appending a luciferase reporter gene after the native SMN2 gene, such that inclusion of exon 7 in the expressed product places the luciferase sequence in frame, thus generating functional luciferase enzyme. […]

| SMILES | Potency |
| --- | --- |
| CC[C@]1(O)CC(O[C@@H]2CC(N(C)C)C(O)C(C)O2)c2c(cc3c(c2O)C(=O)c2c(O)cccc2C3=O)C1C(=O)OC (some centres not stated) | 1120 nM (active) |
| CCc1ccc2nc(N3CCC(C(=O)N4CCC5(CC4)OCCO5)CC3)sc2c1 | inactive |

From PubChem BioAssay AID1739 (National Center for Advancing Translational Sciences (NCATS), 2009)
